Among the test systems are NCI-H23 lung; NCI-H322M lung; HOP-62 NSCLC; NCI-H460 lung; HOP-92 NSCLC; NCI-H522 lung; A549/ATCC NSCLC; 786-0 renal; COLO 205 colon; DU-145 prostate; K-562 leukemia; MALME-3M melanoma; MDA-MB-231 breast; RXF 393 renal; SF-268 CNS; SF-295 CNS; SF-539 CNS; UACC-257 melanoma; M14 melanoma.
Common to all, as to assay: NCI-60 one-dose screen, 48 h (100 = growth as untreated, 0 = no growth, -100 = all killed)
Conditions in all cases: 10 µM

The panel holds about 83,000 compounds, 20% with a hit somewhere; the sample as a whole holds those more often.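 Single-concentration screen, 48 h exposure, 96-well plates. Endpoint: percent growth. Below 10 = active.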 Values without a mark were called inactive. Active and inactive are the calls of the source.

As to `CC(=O)OCC(=O)[C@@]1(O)CC[C@H]2[C@@H]3CC[C@@H]4C[C@H](O)CC[C@]4(C)[C@H]3C(=O)C[C@@]21C`, the growth in the assay with NCI-H23 lung was 103%; with NCI-H322M lung, 131%; in the assay on HOP-62 NSCLC, 105%; with NCI-H460 lung, 108%; with HOP-92 NSCLC, 93.4%; in the assay with NCI-H522 lung, 90.4%. Moreover, the growth in the assay with A549/ATCC NSCLC is 101%; with 786-0 renal, 105%; in the assay on COLO 205 colon it was 105%; in the assay on DU-145 prostate it was 120%; in the assay on K-562 leukemia, 101%; with MALME-3M melanoma it was 143%. The growth was 103% in the assay on MDA-MB-231 breast; 94.8% in the assay with RXF 393 renal; 102% in the assay on SF-268 CNS; 104% in the assay with SF-295 CNS; 100% with SF-539 CNS; 101% with UACC-257 melanoma. The growth with M14 melanoma is 110%.

With `O=[N+]([O-])c1ccccc1N=Nc1ccc(O)cc1O`, the growth was 103% with NCI-H23 lung; 107% in the assay on NCI-H322M lung; 106% with HOP-62 NSCLC; 115% with NCI-H460 lung; 112% in the assay with HOP-92 NSCLC; 106% in the assay on A549/ATCC NSCLC. In addition, the growth was 108% in the assay with 786-0 renal; 102% in the assay on COLO 205 colon; 117% with DU-145 prostate; 120% in the assay with K-562 leukemia; 109% in the assay on MALME-3M melanoma; 119% in the assay on MDA-MB-231 breast. Also, the growth is 121% with RXF 393 renal; 118% in the assay on SF-268 CNS; 107% in the assay with SF-295 CNS; 113% with SF-539 CNS; 103% with UACC-257 melanoma; 110% in the assay with M14 melanoma.

`O=c1[nH]nc(SC2CCCCC2)c(=O)[nH]1`: the growth in the assay on NCI-H23 lung was 91.3%; in the assay on NCI-H322M lung, 96.8%; in the assay with HOP-62 NSCLC, 93.7%; with NCI-H460 lung, 104%; with HOP-92 NSCLC, 82%; with NCI-H522 lung, 80.5%. For the same molecule, the growth was 91.4% with A549/ATCC NSCLC; 114% with DU-145 prostate; 84.3% in the assay with K-562 leukemia; 95.7% with MALME-3M melanoma; 102% with MDA-MB-231 breast; 129% in the assay on RXF 393 renal. Further, the growth is 98.8% in the assay with SF-268 CNS, 118% with SF-295 CNS, 99% in the assay on SF-539 CNS and 91.2% in the assay with UACC-257 melanoma.

In the case of `O=[N+]([O-])c1ccc(S(=O)(=O)NN=C2CCCCC2)cc1`, the growth with NCI-H23 lung was 104%; in the assay on NCI-H322M lung, 108%; in the assay on HOP-62 NSCLC, 99.5%; with NCI-H460 lung, 121%; with HOP-92 NSCLC, 96.7%; in the assay on A549/ATCC NSCLC, 93.9%. The growth in the assay with 786-0 renal was 103%; in the assay on DU-145 prostate it was 121%; with K-562 leukemia, 111%; in the assay with MALME-3M melanoma, 101%; in the assay on MDA-MB-231 breast, 108%; with RXF 393 renal, 117%. Moreover, the growth is 116% with SF-268 CNS; 97.8% in the assay on SF-295 CNS; 109% in the assay on SF-539 CNS; 95.6% in the assay on UACC-257 melanoma; 106% with M14 melanoma.

`CCCCOC(=O)c1ccc(C(C)C)cc1`: the growth with NCI-H23 lung is 98.2%; in the assay on NCI-H322M lung, 96.3%; in the assay on HOP-62 NSCLC, 85.4%; in the assay with HOP-92 NSCLC, 88.2%; with NCI-H522 lung, 83.1%; with A549/ATCC NSCLC, 77%. The growth is 95.4% with 786-0 renal; 110% in the assay with COLO 205 colon; 106% in the assay on DU-145 prostate; 106% in the assay with K-562 leukemia; 87% in the assay with MALME-3M melanoma; 109% with MDA-MB-231 breast. Further, the growth with RXF 393 renal was 112%; with SF-268 CNS, 100%; in the assay with SF-295 CNS, 101%; in the assay on SF-539 CNS, 96.6%; in the assay on UACC-257 melanoma, 77.3%; in the assay with M14 melanoma, 96.5%.

Take `CCCCCCCCO`: the growth in the assay with NCI-H23 lung is 97.5%; in the assay on NCI-H322M lung, 108%; with HOP-62 NSCLC, 99.6%; in the assay with NCI-H460 lung it was 103%; in the assay on HOP-92 NSCLC, 107%; with NCI-H522 lung, 107%. Further, the growth in the assay with A549/ATCC NSCLC was 100%; in the assay on 786-0 renal, 102%; with COLO 205 colon, 114%; in the assay on DU-145 prostate, 104%; in the assay on K-562 leukemia, 101%; in the assay with MALME-3M melanoma, 106%. The growth was 118% in the assay with MDA-MB-231 breast; 106% in the assay on RXF 393 renal; 108% in the assay with SF-268 CNS; 108% in the assay on SF-295 CNS; 97.4% in the assay with SF-539 CNS; 101% with UACC-257 melanoma. Besides, the growth with M14 melanoma is 105%.

`O=[N+]([O-])c1cccc(N=Nc2ccc(O)cc2O)c1`: the growth in the assay with NCI-H23 lung was 74.3%; with NCI-H322M lung, 95.9%; in the assay with HOP-62 NSCLC, 103%; in the assay on NCI-H460 lung, 91.6%; with HOP-92 NSCLC it was 47.4%; in the assay with NCI-H522 lung, -11.1% (active). Further, the growth in the assay on A549/ATCC NSCLC was 93.6%; with 786-0 renal it was 74%; in the assay with COLO 205 colon, 92.2%; with DU-145 prostate it was 95.2%; in the assay with K-562 leukemia, 17.7%; in the assay with MALME-3M melanoma it was 65.8%. Further, the growth with MDA-MB-231 breast was 76.5%; in the assay with RXF 393 renal, 83.5%; with SF-268 CNS, 83.4%; in the assay with SF-295 CNS, 95.7%; in the assay on SF-539 CNS, 89.7%; in the assay with UACC-257 melanoma, 72.5%. In addition, the growth with M14 melanoma is 97%.

For `CC(=O)OCCO`, the growth is 108% with NCI-H23 lung; 102% in the assay on NCI-H322M lung; 109% with HOP-62 NSCLC; 111% with NCI-H460 lung; 111% in the assay with NCI-H522 lung; 99.2% in the assay with A549/ATCC NSCLC. Besides, the growth was 101% in the assay with 786-0 renal; 107% with COLO 205 colon; 110% in the assay on DU-145 prostate; 103% with K-562 leukemia; 93.5% in the assay with MALME-3M melanoma; 121% in the assay with MDA-MB-231 breast. Further, the growth is 105% in the assay with RXF 393 renal; 106% in the assay with SF-268 CNS; 104% in the assay on SF-539 CNS; 102% in the assay with UACC-257 melanoma; 105% in the assay with M14 melanoma.

The record behind these values is PubChem BioAssay (NCI).
